esBAF inh: Bmi1 luciferase reporter increase in mESCs, primary screen, esBAF inhibitor project, mouse ES cells, Bmi1 luciferase knock-in, single point; 24 h; 100% = twice the neutral-well signal; reporter increase, % at 12.5 µM; 350,000 tested, 2% active; in the data active means activation above about 40%;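 further: 0% = median of the plate's neutral control wells and 100% = double that signal; a rise in the Bmi1 reporter signal indicates esBAF inhibition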
Gli-Sufu block: Gli-Sufu pathway antagonists, primary screen, luciferase luminescence, Sufu-KO-LIGHT cells, uHTS. Sufu-KO-LIGHT fibroblasts, Gli luciferase reporter luminescence. inhibition, % at 5 µM. 340,000 tested, 0.74% active. AID 588413, 2011;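 active means inhibition above about 55%, limit read from the data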;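 further: 0% = DMSO-treated cells and 100% = wells with medium but no cells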
SMARCA2 activ: SMARCA2 (BRM) function activators, primary screen, cell-based, luminescence, high throughput; MG213 cells, MMTV-luciferase reporter, dexamethasone, overnight; activation, % at 9.1 µM; 370,000 tested, 1% active; AID 652017, 2013; in the data active means activation above about 7.8%;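 further: 0% = vehicle wells and 100% = reference activator wells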
697 NFkB inh: inhibitors of PMA/ionomycin-induced NF-kB reporter, 697 cells, primary screen, B-cell NF-kB inhibitor project, cell-based, luminescence, uHTS | 330,000 tested, 0.33% active | inhibition, % at 4 µM | 697 B-cell NF-kB luciferase reporter, 16 h; in the data active means inhibition above about 35%
Jurkat NFkB inh: inhibitors of induced NF-kB luciferase reporter, primary screen, TCR NF-kB activation inhibitor project, cell-based, luminescence, uHTS; Jurkat, PMA/ionomycin-induced NF-kB luciferase reporter; inhibition, % at 4 µM; 330,000 tested, 0.53% active; in the data active means inhibition above about 50%
Gli antag conf: Gli-SUFU pathway antagonists, confirmation, single concentration, luciferase luminescence, Sufu-KO-LIGHT cells; shares compounds with Gli-Sufu block; Gli luciferase reporter; inhibition, % at 5 µM; 2,500 tested, 40% active;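 active means mean inhibition at 5 µM reaching about 45%, limit read from the data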;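 further: plate controls were DMSO-treated cells for no effect and wells lacking cells for full effect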
Gli cytotox: cytotoxicity in Sufu-KO-LIGHT cells, confirmation, cytotoxicity control for Gli-SUFU antagonist project, cell-based, ATP luminescence, single concentration | cytotoxicity, % at 5 µM | shares compounds with Gli-Sufu block | 2,500 tested, 32% active | AID 651994, 2013;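 active means mean cytotoxicity at 5 µM above about 25%, limit read from the data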;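 further: cells exposed to compound overnight for roughly 16 to 18 hours; plate controls were DMSO wells with cells for no effect and medium without cells for full effect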
Wnt3a counter: Wnt3a reporter signal inhibition, confirmation, counter-screen for Gli-SUFU antagonist project, Wnt-LIGHT cells, luminescence, single concentration; AID 651995, 2013; inhibition, % at 6.25 µM; Wnt3a-driven luciferase reporter; shares compounds with Gli-Sufu block; 2,500 tested, 20% active;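 active means mean inhibition above about 25%, limit read from the data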
* hit, by the source's call; . = no result shown. Sampled rows, rich in hits. Any-hit rate of the full collection: about 3.3%.

SMILES | esBAF inh | Gli-Sufu block | SMARCA2 activ | 697 NFkB inh | Jurkat NFkB inh | Gli antag conf | Gli cytotox | Wnt3a counter
Cc1cc(NC(=O)c2n[nH]c(=O)c3ccccc23)ccc1Br | . | 22.3 | 0.3 | -60.3 | -69.7 | . | . | .
S=C(Nc1ccc2nc(-c3ccccn3)c(-c3ccccn3)nc2c1)N1CCCCC1 | 4.0 | 53.6 | . | 13.8 | 5.6 | 31.0 | 11.5 | 3.3
COc1ccccc1NC(=O)CN(c1ccccc1)S(=O)(=O)c1ccccc1 | 6.5 | 52.6 | -1.5 | -5.7 | -8.8 | 25.4 | 3.0 | -10.2
c1ccc(-c2csc3nnc(SCc4ccc5c(c4)OCO5)n23)cc1 | 1.7 | 52.1 | 2.4 | -7.6 | 0.4 | 10.0 | 5.8 | 4.8
O=C1NC2(CCCCCC2)C(=O)N1Cc1ccc(Br)cc1 | 1.0 | 0.7 | -0.5 | -22.1 | -8.2 | . | . | .
CCc1cccc2c(C(=O)COC(=O)c3nn(C)c(=O)c4ccccc34)c[nH]c12 | -2.9 | 99.3* | -1.1 | -12.2 | -7.1 | 30.2 | 6.0 | -85.5
Cc1cn2c(-c3ccncc3)nnc2s1 | -6.4 | 54.0 | -5.0 | 16.4 | 9.2 | 24.1 | 20.7 | 7.1
COc1ccccc1N1CCN(C(=O)C(=O)N/N=C/c2cccc(O)c2)CC1 | 0.1 | 4.5 | 0.9 | 4.6 | 2.6 | . | . | .
O=S(=O)(Nc1nc2ccccc2nc1Nc1ccc2c(c1)OCO2)c1ccc(F)cc1 | . | 58.2* | -2.5 | -29.3 | -6.1 | 57.7* | 16.5 | 51.1*
CC(=O)N1N=C(c2cccc(NS(C)(=O)=O)c2)CC1c1ccc2c(c1)OCO2 (stereo not given) | 38.7 | -13.7 | 1.6 | -20.4 | -17.5 | . | . | .
Cc1ccccc1-c1cnc2c(c1)C(=O)N([C@@H](C)CO)C[C@H](C)[C@@H](CN(C)C(=O)CN(C)C)O2 | -3.5 | . | . | . | . | . | . | .
CCn1c(C)nc2cc(-c3nnc(-c4c(-c5ccccc5)noc4C)o3)ccc21 | -19.3 | 70.2* | 0.5 | 1.6 | -0.2 | 76.7* | 17.4 | 17.9
CC(Oc1cccc2c1OC(C)(C)C2)C(=O)O (stereo not given) | -6.9 | 96.0* | -1.4 | -9.0 | -0.7 | 10.4 | -7.0 | 12.2
COc1ccc(N(CC(=O)NCCSCc2ccc(C)cc2)S(=O)(=O)c2ccccc2)cc1 | -7.7 | 95.1* | -2.0 | -35.2 | 18.6 | 17.3 | 5.8 | -20.4
O=C(NCC(c1ccco1)N1CCCC1)c1ccc(Cl)c(S(=O)(=O)N2CCc3ccccc32)c1 (stereo not given) | -21.0 | 66.7* | -4.5 | -15.6 | 47.5 | 59.5* | 33.8* | 27.6*
O=C(Nc1ccc(S(=O)(=O)N2CCCC2)cc1)c1cnccn1 | 12.0 | 3.0 | -0.5 | 21.1 | 1.5 | . | . | .
O=C(C1CCCN1S(=O)(=O)c1cccc2nsnc12)N1CCN(c2ccc(F)cc2)CC1 (stereo not given) | -8.8 | 58.2* | -4.4 | -4.2 | -0.6 | 19.5 | -9.7 | -24.8
C[C@H]1CN([C@@H](C)CO)C(=O)c2cccc(N(C)C)c2O[C@@H]1CN(C)S(=O)(=O)c1ccc(Cl)cc1 | -0.3 | . | . | . | . | . | . | .
O=C(O)Cn1cccc1C(=O)c1ccccc1 | -1.0 | 95.9* | . | 18.9 | -10.4 | 9.2 | 3.6 | -14.5
O=C(NNC(=O)c1ccc(Cl)cc1Cl)c1ccncc1 | . | -7.3 | -2.3 | -38.8 | 8.1 | . | . | .
O=C(CSc1nc2sc3c(c2c(=O)n1-c1ccccc1)CCCC3)NCc1ccco1 | -11.6 | 64.0* | -0.7 | -6.3 | -1.7 | 27.8 | 3.9 | -8.1
Cc1ccc(-n2c(-c3ccc(Cl)cc3)c[n+]3c2CCC3)cc1 | . | 76.2* | -4.9 | 18.1 | 21.4 | 77.2* | 37.4* | 7.2
CCSc1nnc(Cn2c(=O)sc3ccccc32)n1-c1ccccc1C | 0.8 | 2.1 | -2.1 | 5.8 | -11.0 | . | . | .

Screening data as filed in PubChem BioAssay.
